# Measured values: ChEMBL document CHEMBL4513216, “Probing the Open Global Health Chemical Diversity Library for Multistage-Active Starting Points for Next-Generation Antimalarials” (ACS Infect Dis, 2020)
# In all, about 69,000 compounds went through this assay and about 8,600 (12%) showed an effect of 50% or more. The full list was thinned out, with strong results kept by preference.
# System: Plasmodium berghei
# Assay: Screen against P. berghei liver stage (PbLuc), transformed with Luciferase, at 10uM
# Assay type: functional, HepG2
# Settings: tested at 10 uM
row,SMILES,INHIBITION
1,O=C(CC1[C@H]2CN(Cc3ccc(F)cc3)C[C@@H]12)N1CCCC1 (some centres undefined),-7.28%
2,CCCc1cncnc1N1CCC(NCc2ccncc2)CC1,49.1%
3,O=C(C1CCC1)N1C[C@@H]2CCN(c3cccnc3)C[C@@H]2C1,5.96%
4,CCc1nccn1C1CCCN(C(=O)c2ccc(NC3CC3)nc2)C1 (centres undefined),-40.0335%
5,CCC[C@H]1CN(CCS(C)(=O)=O)C[C@@H]1NC(=O)c1cccnn1,-25.2%
6,CCN(C)C(C(=O)Nc1ccc2c(c1)CCC(=O)N2)c1ccccc1 (centres undefined),36.3%
7,CO[C@@H]1CC[C@@H](NC(=O)CCc2ccc(Cl)cc2)[C@H]1O,5.35%
8,CO[C@H]1CN(C(=O)OC(C)(C)C)CC1NCc1ccco1 (some centres undefined),74%
9,CN1CC(C(=O)NCCc2ccc(Br)cc2F)CC1=O (centres undefined),-57%
10,CN(C)CCN1CCOCC2(CCCN(C(=O)c3ccccc3)C2)C1 (centres undefined),20.9%
11,Cn1ccnc1C(=O)NCc1cc(=O)n2c(n1)CN(CC1CC1)CCC2,4.02%
12,CNc1nc(C(=O)N2CCN(c3cc(C)nc(C)c3)CC2)cs1,34.9%
13,CCSc1ccc(C(=O)N2CCCC2C(=O)N2CCOCC2)cn1 (centres undefined),23.6%
14,COCc1ncc(CN(Cc2ccncc2)Cc2ccc(C)s2)cn1,61.9%
15,N#Cc1ccc(C(=O)N2CCn3cc(CN4CCCCC4)nc3C2)cc1,52%
16,C=Cn1cc(CN2CCN(CC3(c4ccccc4)CC3)CC2)c(C)n1,26.57%
17,COc1ccc(N)c(N2CCN(C(C)=O)CC2)n1,42.3%
18,CC(=O)N1CCC(c2nccnc2C)CC1,-16.1%
19,COc1ccccc1OC1CCN(c2ccncc2)CC1,-2.93%
20,Cc1nn(C)c(N2CCOCC2)c1CNCc1ccccc1CO,-25.9%
21,CN(Cc1ccncc1)C1COC2(CCN(Cc3ccsc3)CC2)C1 (centres undefined),49.7%
22,CCc1nc(C)cn1C(=O)Nc1ccc(C)cc1,-4.82%
23,N#Cc1cccc(N2CC3(CCN(C(=O)c4ccncc4)C3)CC2=O)c1 (centres undefined),21.5%

row,SMILES,INHIBITION
1,Cc1ccc(N2CC3(COCCN(Cc4cnn(C)c4)C3)OCC2=O)s1 (centres undefined),31.7%
2,Cc1nc(CN2CCCC(NCc3ccsc3)C2)no1 (centres undefined),20.1%
3,c1cc(-c2ccc3c(c2)CCC32CCN(c3nncs3)CC2)ccn1,62.8%
4,Cc1ccnc(NC(=O)C2CCN(CCCc3cn[nH]c3)CC2)c1,54.5%
5,COCc1cc(NCc2ccccc2OC)ncn1,12.6%
6,CC(C)c1nc(CNc2ccc(N3CCC(CO)CC3)cn2)cs1,13%
7,CC1CN(Cc2cccc(CNC3CCCC3)c2)CCO1 (centres undefined),37.4%
8,Cc1nn(C)c(C)c1OCC(=O)NCC(O)Cc1ccccc1 (centres undefined),67.4%
9,Cc1cc(-c2nccs2)nc(C2CCN(Cc3cccs3)CC2)n1,50.8%
10,CCc1ncc2c(n1)CN(C(=O)CC(C)NC(C)=O)C2 (centres undefined),51.2%
11,CCS(=O)(=O)Nc1cnn(Cc2cccc(C)c2)c1,-2.64%
12,COc1ccc(OCCC(=O)N2CCCC2Cn2cccn2)cc1 (centres undefined),-10.1%
13,COc1ccc(CC(=O)N2CC[C@@H]3[C@H](CC2)N(C)CCS3(=O)=O)cc1,18.5%
14,N#Cc1ccc(F)c(CN2CCc3sccc3C2)c1,41.6%
15,CCN1CCN(C(=O)CCC2CCN(C(=O)CCSC)CC2)CC1,33.5%
16,CN(C)C(=O)COCc1cncc2c1CCN(Cc1cnn(C)c1)C2,23.5%
17,CCCc1nc(CN(CC)C(=O)c2ccc(OC)c(OC)c2)no1,30.1%
18,Cc1cc(CN2CCC(C(=O)O)(n3ccc(-c4ccco4)n3)CC2)on1,1.48%
19,Cc1cnc2n(c1=O)CC(C(=O)Nc1ccon1)CS2 (centres undefined),61.5%
20,Cc1cc2cc(C(=O)N[C@@H]3CC[C@@H](N4CCCC4)[C@@H]3O)ccc2o1,26.3%
21,CCc1nnc(CN2CCN(CC(O)c3ccccc3)CC2)o1 (centres undefined),-12.2%
22,COc1nc2c(cc1C(=O)N1CCCC1c1ccccn1)CCC2 (centres undefined),1.74%
23,CCc1nc(C2CCCN2Cc2noc(Cc3ccccc3)n2)no1 (centres undefined),72.8%

row,SMILES,INHIBITION
1,CN(C)[C@H]1CN(C(=O)CCCc2ccc(F)cc2)C[C@@H]1C1CC1,28.4%
2,CN(C)S(=O)(=O)N1CCC2(COCc3cnc(-c4cccnc4)nc32)C1 (centres undefined),59.3%
3,CC(C)(NCC(=O)NC(=O)NC1CC1)c1ccc2c(c1)OCO2,43.3%
4,Cc1cccc(CN2C[C@@H]3COC[C@]3(CNC(=O)C3CC3)C2)c1,35.8%
5,O=C1CN(c2ccc(CNc3cncc(-n4cccn4)n3)cc2)CCN1,40.5%
6,CCn1cc2c(n1)CN(Cc1ccoc1)CC2COCC1CC1 (centres undefined),9.54%
7,COc1ccc(OC)c(CNC2CCCc3nc(N(C)C)ncc32)c1 (centres undefined),37.6%
8,C[C@@H]1CN(S(C)(=O)=O)C[C@]12CCN(Cc1cccnc1)C2=O,-28.2%
9,COc1ccccc1N1CCN(Cc2cnc3c(c2)c(C)nn3C)CC1,32.3%
10,O=C(NCCO)c1sc2ncccc2c1C1CN(C2CCCC2)CCO1 (centres undefined),-10.4%
11,COCC(=O)NCCCn1ncc2c(C)cccc21,20.1%
12,CC(C)Nc1cccc(CNC(=O)N2CCC(N3CC=CC3)C2)c1 (centres undefined),19.4%
13,Cc1noc(C)c1-c1cccc(C2CN(CC(=O)N(C)C)CCO2)n1 (centres undefined),24.35%
14,CS(=O)(=O)N1CCc2c(cccc2NC(=O)Nc2ccccn2)C1,19.2%
15,CCc1noc(C2CCCCN2C(=O)c2ccoc2C)n1 (centres undefined),22.1%
16,COc1ccc(Oc2ncccc2NC(=O)N2CCOC(C)C2)cc1 (centres undefined),44.3%
17,CCc1ncc(C(=O)N2CCC(Nc3ccc(C)nn3)CC2)s1,-58.7%
18,Cc1nc(C(C)NCc2cc(O)c3cccc(F)c3n2)cs1 (centres undefined),-2.48%
19,COc1ncc(C(=O)NCc2ccccc2)cn1,64.2%
20,Cc1cc(C2CCCN(CC(=O)Nc3nc4c(s3)CCC4)C2)n[nH]1 (centres undefined),75.8%
21,CCCSCC(=O)Nc1ncn(CC(=O)NCc2ccccc2)n1,12.2%
22,CCN(CC)CC(=O)N1CCCC1Cn1cccn1 (centres undefined),21.5%
23,NCCC1CN(Cc2cnc3c(-c4ccccc4)cnn3c2)CCO1 (centres undefined),40.7%
